Results taken from PubChem BioAssay (NCATS).
Values joined by “and” are separate entries in the source; they are usually repeats but may differ in a detail not shown here. Equal entries are not always repeated. Results filed as inconclusive are left out. The source holds several records for some structures; these can differ, active in one and inactive in another. Active and inactive are the calls of the source. Unless noted, the call rests on the fitted dose curve.

Test system: not listed separately
Assay: AP1 Signaling Pathway (AID 357; active means well fitted curve in either direction with a large enough effect, not every such curve was filed as active;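 further: ME-180 reporter cells stimulated with EGF at its EC50 level; on the % scale 0 is the no-effect control and ±100 the full control effect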)
Details: ME-180 (cervical carcinoma) AP-1-bla reporter, EGF-induced, beta-lactamase ratio, 5 h; at 38 µM (top of the series)
In short: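 In this screen, ME-180 cells in Opti-MEM with 0.5% dialyzed FBS received EC50 EGF and compound titrations for 5 h. AP-1 reporter beta-lactamase was detected via CCF4 ratio, giving AC50 for positive and negative modulators.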
For `CCCn1cnc2c1c(=O)n(CCCCC(C)=O)c(=O)n2C`, the activity change, negative = inhibition was -2.42% (inactive). In the case of `COc1ccc(Cl)cc1C(=O)NCCc1ccc(S(=O)(=O)NC(=O)NC2CCCCC2)cc1`, the activity change, negative = inhibition is reported as -26.7% (inactive). For `CC1=C(CC(=O)O)c2cc(F)ccc2/C1=C\c1ccc(S(C)(=O)=O)cc1`, the activity change, negative = inhibition was 11.6% (inactive). For `CCN(CC)CCNC(=O)c1cc(Cl)c(N)cc1OC`, the activity change, negative = inhibition was 17% (inactive). For `CC(C)NC[C@H](O)c1ccc(O)c(O)c1`, the activity change, negative = inhibition was -3.34% (inactive) [middle of 4 runs]. For `C#CCN(C)Cc1ccccc1`, the activity change, negative = inhibition was 1.9% (inactive). In the case of `CC(C)C(=O)c1c(C(C)C)nn2ccccc12`, the activity change, negative = inhibition is reported as -2.6% (inactive). In the case of `N=c1c[n+](N2CCOCC2)[n-]o1`, the activity change, negative = inhibition is reported as 9.68% (inactive). In the case of `Nc1cc(=O)[nH]c(N)n1`, the activity change, negative = inhibition is reported as -5.58% (inactive). With `CC1=C(CC(=O)O)c2cc(F)ccc2/C1=C\c1ccc(S(C)=O)cc1` (stereo not given) the activity change, negative = inhibition was -0.0105% (inactive). For `OCCN1CCN(CCCN2c3ccccc3Sc3ccc(Cl)cc32)CC1`, the activity change, negative = inhibition was 7.4% (inactive). In the case of `C=Cc1c(C)c2cc3[nH]c(cc4nc(cc5nc(cc1[nH]2)C(C)=C5CCC(=O)O)C(CCC(=O)O)=C4C)c(C)c3C=C`, the activity change, negative = inhibition is reported as -5.02% (inactive). In the case of `NC(N)=NCCC[C@H](N)C(=O)O`, the activity change, negative = inhibition is reported as -0.498% (inactive). With `CCN(CC)CCOC(=O)C1(C2CCCCC2)CCCCC1` the activity change, negative = inhibition was 20.8% (inactive). For `NC1CCN(c2cccc(Cl)n2)CC1`, the activity change, negative = inhibition was 2.98% (inactive).

Molecular target: Cytochrome P450 1A2 (Homo sapiens) (UniProt P05177)
Sequence (P05177 whole entry, looked up): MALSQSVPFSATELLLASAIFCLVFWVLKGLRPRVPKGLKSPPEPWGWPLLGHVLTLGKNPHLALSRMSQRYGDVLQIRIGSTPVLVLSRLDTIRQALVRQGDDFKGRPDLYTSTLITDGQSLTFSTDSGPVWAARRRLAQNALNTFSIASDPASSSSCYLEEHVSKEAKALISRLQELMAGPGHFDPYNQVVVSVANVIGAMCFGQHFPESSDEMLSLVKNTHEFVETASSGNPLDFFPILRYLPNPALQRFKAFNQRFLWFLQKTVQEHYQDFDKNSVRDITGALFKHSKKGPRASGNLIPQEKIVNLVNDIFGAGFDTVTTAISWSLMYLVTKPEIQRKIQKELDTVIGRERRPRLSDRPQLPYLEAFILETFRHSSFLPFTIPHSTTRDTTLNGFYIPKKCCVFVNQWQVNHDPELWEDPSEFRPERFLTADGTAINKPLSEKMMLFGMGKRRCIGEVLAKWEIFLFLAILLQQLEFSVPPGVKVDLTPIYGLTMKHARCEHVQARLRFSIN
Assay: p450-cyp1a2 (AID 410); further: potency means the concentration at half of the fitted maximal effect;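 on activity change, negative = inhibition: -100% = full effect of reference inhibitor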
Details: recombinant CYP1A2, luciferin-ME demethylation, luminescence; series mostly up to 25.6 µM; activity change, negative = inhibition: at the top concentration
In short: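 O-Demethylation of luciferin 6' methyl ether by human CYP1A2 is monitored as luciferase luminescence. Substrate sits at Km (100uM); enzyme is 20nM. Values are scaled to 57 uM furafylline as maximal inhibition.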
In the case of `Cc1cccc(Nc2cc(Cl)nc(SCC(=O)O)n2)c1C`, the Potency is reported as “inactive”. With `CCCn1cnc2c1c(=O)n(CCCCC(C)=O)c(=O)n2C` the Potency was 12.6 µM (active). In the case of `Nc1ccc(S(=O)(=O)Nc2nccs2)cc1`, the “activity change, negative = inhibition” value is reported as -1.6% (inactive). For `c1ccc2c(CC3=NCCN3)cccc2c1`, the “activity change, negative = inhibition” value was -10.3% (inactive). For `COc1ccc(Cl)cc1C(=O)NCCc1ccc(S(=O)(=O)NC(=O)NC2CCCCC2)cc1`, the Potency was “inactive”. In the case of `Cc1c(Cl)cccc1Nc1ccccc1C(=O)O`, the Potency is reported as 3.16 µM (active). For `CC1=C(CC(=O)O)c2cc(F)ccc2/C1=C\c1ccc(S(C)(=O)=O)cc1`, the Potency was 12.6 µM (active). For `Cc1cc(N)c2ccccc2[n+]1CCCCCCCCCC[n+]1c(C)cc(N)c2ccccc21`, the Potency was “inactive and 10 µM (active) and 15.8 µM (active)”. With `CCN(CC)CCNC(=O)c1cc(Cl)c(N)cc1OC` the Potency was 15.8 µM (active). With `c1ccc(CN(CC2=NCCN2)c2ccccc2)cc1` the “activity change, negative = inhibition” value was -9.3% (inactive). With `CC1(C)OC(=O)NC1=O` the “activity change, negative = inhibition” value was -5.1% (inactive). For `Nc1ccc(S(=O)(=O)Nc2ccc(Cl)nn2)cc1`, the “activity change, negative = inhibition” value was -7.1% (inactive). In the case of `CCCCN1CCCC[C@H]1C(=O)Nc1c(C)cccc1C`, the Potency is reported as 5.01 µM (active). In the case of `NS(=O)(=O)c1cc2c(cc1Cl)NC(CSCc1ccccc1)=NS2(=O)=O`, the “activity change, negative = inhibition” value is reported as -0.4% (inactive). With `CCn1cc(C(=O)O)c(=O)c2cnc(N3CCNCC3)nc21` the “activity change, negative = inhibition” value was -8.4% (inactive). In the case of `C#CCN(C)Cc1ccccc1`, the Potency is reported as “inactive”. With `CC(C)C(=O)c1c(C(C)C)nn2ccccc12` the Potency was 1.26 µM (active) and 631 nM (active). In the case of `CCCCN(CCCC)CCCOC(=O)c1ccc(N)cc1`, the Potency is reported as 10 µM (active). With `COc1ccc2c(c1)C(=O)N(CCc1ccc(S(=O)(=O)NC(=O)NC3CCCCC3)cc1)C(=O)C2(C)C` the “activity change, negative = inhibition” value was -0.7% (inactive). In the case of `CCOc1ccc2ccccc2c1C(=O)N[C@@H]1C(=O)N2[C@@H]1SC(C)(C)[C@@H]2C(=O)O`, the “activity change, negative = inhibition” value is reported as -7% (inactive). For `CNCCCC1c2ccccc2C=Cc2ccccc21`, the Potency was “inactive”. With `Cc1cc2c(cc1S(N)(=O)=O)S(=O)(=O)CCC2` the “activity change, negative = inhibition” value was -16.8% (inactive). In the case of `CCCCOC(=O)c1ccc(O)cc1`, the Potency is reported as 0.0794 µM (active). For `Nc1cc(=O)[nH]c(N)n1`, the Potency was “inactive”. With `Nc1ccc(S(=O)(=O)NC(=O)c2ccccc2)cc1` the “activity change, negative = inhibition” value was -3.9% (inactive). With `CC1=C(CC(=O)O)c2cc(F)ccc2/C1=C\c1ccc(S(C)=O)cc1` (stereo not given) the Potency was 12.6 µM (active) and 3.98 µM (active). In the case of `C=Cc1c(C)c2cc3[nH]c(cc4nc(cc5nc(cc1[nH]2)C(C)=C5CCC(=O)O)C(CCC(=O)O)=C4C)c(C)c3C=C`, the Potency is reported as 6.31 µM (active). For `NC(N)=NCCC[C@H](N)C(=O)O`, the Potency was “inactive and 31.6 µM (active)”. For `NC1CCN(c2cccc(Cl)n2)CC1`, the Potency was 20 µM (active) and 15.8 µM (active). For `CC(=O)c1ccc2c(c1)N(CCCN(C)C)c1ccccc1S2`, the Potency was 1.58 µM (active).
